Measurements published in PubChem BioAssay (EPA / NIEHS).
The source made the active and inactive calls. Rule for the calls: active = hit-call score of the fitted dose curve at least 0.9, where 1 is the maximum; inactive = score below 0.9.

These compounds were tested on Plasminogen activator inhibitor-1 (PAI1), SERPINE1 (gene 5054) (assay: BSK_hDFCGF_PAI1: BioMAP Diversity Plus: hDFCGF Assay for Plasminogen activator inhibitor-1 (PAI1) Biomarker Activity (AID 2283066)). Conditions: primary human foreskin fibroblasts; actives raise or lower the signal.
Outline: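 PAI-1 levels in human dermal foreskin fibroblasts were quantified by ELISA 24 h after dosing, with gain or loss analysed against DMSO. Overt cytotoxicity was checked by sulforhodamine B total-protein staining in parallel cultures.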

| SMILES | outcome | AC50 |
| --- | --- | --- |
| O=C(O)CCN(C1(C(=O)NO)CCCC1)S(=O)(=O)c1ccc(Oc2ccc(F)cc2)cc1 | inactive | – |
| COc1cccc(-c2ccc(/C=C\CN3CCCCCC3)cc2Cl)c1 | – | 25.3 µM (active) |
| O=C(OC[C@H]1O[C@@H](OC(=O)c2cc(O)c(O)c(OC(=O)c3cc(O)c(O)c(O)c3)c2)[C@H](OC(=O)c2cc(O)c(O)c(OC(=O)c3cc(O)c(O)c(O)c3)c2)[C@@H](OC(=O)c2cc(O)c(O)c(OC(=O)c3cc(O)c(O)c(O)c3)c2)[C@@H]1OC(=O)c1cc(O)c(O)c(OC(=O)c2cc(O)c(O)c(O)c2)c1)c1cc(O)c(O)c(OC(=O)c2cc(O)c(O)c(O)c2)c1 | – | 6.1 µM (active) |
| Clc1nc(Cl)c(Cl)c(Cl)c1Cl | inactive | – |
| COc1ccc(/C=C/S(=O)(=O)NC(=O)c2ccc(C)cc2Cl)cc1 | inactive | – |
| COC(=O)CC(=O)OC | inactive | – |
| O=c1[nH]c2ccc(S(=O)CCN3CCC(Cc4ccc(F)cc4)CC3)cc2o1 (centres undefined) | inactive | – |
| CC[C@H](C)C(=O)O[C@H]1C[C@@H](C)C=C2C=C[C@H](C)[C@H](CC[C@@H]3C[C@@H](O)CC(=O)O3)[C@H]21 | – | 31.9 µM (active) |
| Cc1c(-c2cccnc2)c2ccccc2n1CCCCC(=O)O | inactive | – |

These compounds were tested on Intercellular Adhesion Molecule 1 (ICAM1), ICAM1 (gene 3383) (assay: BSK_KF3CT_ICAM1: BioMAP Diversity Plus: KF3CT Assay for Intercellular Adhesion Molecule 1 (ICAM1) Biomarker Activity (AID 2283067)). Conditions: primary human keratinocytes with fibroblasts; actives raise or lower the signal.
Outline: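 ICAM-1 levels are measured by ELISA 24 h after dosing a primary human co-culture of keratinocytes and foreskin fibroblasts. Activity in either direction is fitted relative to DMSO vehicle.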

| SMILES | AC50 | outcome |
| --- | --- | --- |
| CCCCCCc1ccc(O)cc1O | 31.3 µM (active) | – |
| COc1ccc2sc(C(=O)Nc3nnn[nH]3)c(OC(C)C)c2c1 | 24 µM (active) | – |
| CN(C)c1ccc(N=NS(=O)(=O)O)cc1 | – | inactive |
| CCn1nc(Cc2ccccc2)cc1C1CCN(C[C@H]2C[C@H](N(C)[C@@H](C(=O)O)C(C)C)C[C@@H]2c2cccc(F)c2)CC1 | – | inactive |
| Cc1ccc(C)c(O)c1 | – | inactive |
| CCOC(=O)COc1ccc2c(c1)CC(NCC(O)c1cccc(Cl)c1)CC2 (centres undefined) | – | inactive |
| O=C(O)c1cc(N=Nc2ccc(S(=O)(=O)Nc3ccccn3)cc2)ccc1O | – | inactive |
| O=C(NS(=O)(=O)/C=C/c1ccccc1)c1ccc(F)cc1Cl | – | inactive |
| C[C@](N)(Cc1ccc(O)c(O)c1)C(=O)O | – | inactive |
| CCCCC(CC)COC(=O)CCCCCCCCC(=O)OCC(CC)CCCC (centres undefined) | – | inactive |
| CNS(=O)(=O)c1cc(C(=O)N2CCC(CCN3C4CCC3CC(n3c(C)nc5ccccc53)C4)(c3cccc(F)c3)CC2)c(Cl)cc1F (centres undefined) | – | inactive |
| Oc1ccc2c(c1)-c1ccccc1C2 | – | inactive |
| COc1cccc(-c2ccc(/C=C\CN3CCCCCC3)cc2Cl)c1 | 28.4 µM (active) | – |
| Clc1nc(Cl)c(Cl)c(Cl)c1Cl | – | inactive |
| COc1ccc(/C=C/S(=O)(=O)NC(=O)c2ccc(C)cc2Cl)cc1 | – | inactive |
| O=c1[nH]c2ccc(S(=O)CCN3CCC(Cc4ccc(F)cc4)CC3)cc2o1 (centres undefined) | – | inactive |
| CC[C@H](C)C(=O)O[C@H]1C[C@@H](C)C=C2C=C[C@H](C)[C@H](CC[C@@H]3C[C@@H](O)CC(=O)O3)[C@H]21 | 33.6 µM (active) | – |

Each compound was assayed on Interferon-gamma inducible Protein 10 (IP10), CXCL10 (gene 3627) (assay: BSK_KF3CT_IP10: BioMAP Diversity Plus: KF3CT Assay for Interferon-gamma inducible Protein 10 (IP10) Biomarker Activity (AID 2283068)). Conditions: primary human keratinocytes with fibroblasts; actives raise or lower the signal.
Outline: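 In a primary skin co-culture of keratinocytes and fibroblasts, IP-10 is quantified by ELISA at 24 h after dosing. SRB staining of parallel wells monitors overt toxicity. Curves are fitted both directions against DMSO.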

| SMILES | AC50 | outcome |
| --- | --- | --- |
| COc1ccc2sc(C(=O)Nc3nnn[nH]3)c(OC(C)C)c2c1 | 25.4 µM (active) | – |
| CN(C)c1ccc(N=NS(=O)(=O)O)cc1 | – | inactive |
| Nc1nc2ncc(CNc3ccc(C(=O)N[C@@H](CCC(=O)O)C(=O)O)cc3)nc2c(=O)[nH]1 | – | inactive |
| CCn1nc(Cc2ccccc2)cc1C1CCN(C[C@H]2C[C@H](N(C)[C@@H](C(=O)O)C(C)C)C[C@@H]2c2cccc(F)c2)CC1 | – | inactive |
| Cc1ccc(C)c(O)c1 | – | inactive |
| C=CC(=C)CCC=C(C)C | – | inactive |
| O=C1OC(=O)C2C3C=CC(C3)C12 (centres undefined) | – | inactive |
| CCOC(=O)COc1ccc2c(c1)CC(NCC(O)c1cccc(Cl)c1)CC2 (centres undefined) | – | inactive |
| CCOCCOCCOCCO | – | inactive |
| CCCC(=O)OCC | – | inactive |
| O=C(O)c1cc(N=Nc2ccc(S(=O)(=O)Nc3ccccn3)cc2)ccc1O | – | inactive |
| O=C(NS(=O)(=O)/C=C/c1ccccc1)c1ccc(F)cc1Cl | – | inactive |
| C[C@](N)(Cc1ccc(O)c(O)c1)C(=O)O | – | inactive |
| CCCCC(CC)COC(=O)CCCCCCCCC(=O)OCC(CC)CCCC (centres undefined) | – | inactive |
| CCCCCCCCCCCCc1ccccc1 | – | inactive |
| O=P(OC(CCl)CCl)(OC(CCl)CCl)OC(CCl)CCl | – | inactive |
| CNS(=O)(=O)c1cc(C(=O)N2CCC(CCN3C4CCC3CC(n3c(C)nc5ccccc53)C4)(c3cccc(F)c3)CC2)c(Cl)cc1F (centres undefined) | – | inactive |
| Oc1ccc2c(c1)-c1ccccc1C2 | – | inactive |
| CC(C)CCCCCCOC(=O)c1ccc(C(=O)OCCCCCCC(C)C)c(C(=O)OCCCCCCC(C)C)c1 | – | inactive |
| O=C(O)CCN(C1(C(=O)NO)CCCC1)S(=O)(=O)c1ccc(Oc2ccc(F)cc2)cc1 | – | inactive |
| COc1cccc(-c2ccc(/C=C\CN3CCCCCC3)cc2Cl)c1 | 29.7 µM (active) | – |
| O=C(OC[C@H]1O[C@@H](OC(=O)c2cc(O)c(O)c(OC(=O)c3cc(O)c(O)c(O)c3)c2)[C@H](OC(=O)c2cc(O)c(O)c(OC(=O)c3cc(O)c(O)c(O)c3)c2)[C@@H](OC(=O)c2cc(O)c(O)c(OC(=O)c3cc(O)c(O)c(O)c3)c2)[C@@H]1OC(=O)c1cc(O)c(O)c(OC(=O)c2cc(O)c(O)c(O)c2)c1)c1cc(O)c(O)c(OC(=O)c2cc(O)c(O)c(O)c2)c1 | 4.98 µM (active) | – |
| Clc1nc(Cl)c(Cl)c(Cl)c1Cl | – | inactive |
| COc1ccc(/C=C/S(=O)(=O)NC(=O)c2ccc(C)cc2Cl)cc1 | 32.6 µM (active) | – |
| COC(=O)CC(=O)OC | – | inactive |
| O=c1[nH]c2ccc(S(=O)CCN3CCC(Cc4ccc(F)cc4)CC3)cc2o1 (centres undefined) | – | inactive |
| CC[C@H](C)C(=O)O[C@H]1C[C@@H](C)C=C2C=C[C@H](C)[C@H](CC[C@@H]3C[C@@H](O)CC(=O)O3)[C@H]21 | 34.6 µM (active) | – |
| Cc1c(-c2cccnc2)c2ccccc2n1CCCCC(=O)O | – | inactive |
